For some assays here: Results with a measured potency or affinity are listed apart.
What was measured:
Set-up in all cases: scale not given: direction of the effect not stated beside the values
[1] = target: Protein translocase subunit SecA (Escherichia coli (strain K12)) (UniProt P10408); assay: Assay to Identify E. coli SecA ATPase Inhibitors; type: functional; details: 30 µM
[2] = target: T1, Ubiquitin-activating enzyme e1, putative (Leishmania donovani (strain BPK282A1)) (UniProt E9BSI1); assay: Leishmania donovani Ubiquitin Activating Enzyme (LdE1); type: functional; details: 30 µM
T1 sequence (whole entry): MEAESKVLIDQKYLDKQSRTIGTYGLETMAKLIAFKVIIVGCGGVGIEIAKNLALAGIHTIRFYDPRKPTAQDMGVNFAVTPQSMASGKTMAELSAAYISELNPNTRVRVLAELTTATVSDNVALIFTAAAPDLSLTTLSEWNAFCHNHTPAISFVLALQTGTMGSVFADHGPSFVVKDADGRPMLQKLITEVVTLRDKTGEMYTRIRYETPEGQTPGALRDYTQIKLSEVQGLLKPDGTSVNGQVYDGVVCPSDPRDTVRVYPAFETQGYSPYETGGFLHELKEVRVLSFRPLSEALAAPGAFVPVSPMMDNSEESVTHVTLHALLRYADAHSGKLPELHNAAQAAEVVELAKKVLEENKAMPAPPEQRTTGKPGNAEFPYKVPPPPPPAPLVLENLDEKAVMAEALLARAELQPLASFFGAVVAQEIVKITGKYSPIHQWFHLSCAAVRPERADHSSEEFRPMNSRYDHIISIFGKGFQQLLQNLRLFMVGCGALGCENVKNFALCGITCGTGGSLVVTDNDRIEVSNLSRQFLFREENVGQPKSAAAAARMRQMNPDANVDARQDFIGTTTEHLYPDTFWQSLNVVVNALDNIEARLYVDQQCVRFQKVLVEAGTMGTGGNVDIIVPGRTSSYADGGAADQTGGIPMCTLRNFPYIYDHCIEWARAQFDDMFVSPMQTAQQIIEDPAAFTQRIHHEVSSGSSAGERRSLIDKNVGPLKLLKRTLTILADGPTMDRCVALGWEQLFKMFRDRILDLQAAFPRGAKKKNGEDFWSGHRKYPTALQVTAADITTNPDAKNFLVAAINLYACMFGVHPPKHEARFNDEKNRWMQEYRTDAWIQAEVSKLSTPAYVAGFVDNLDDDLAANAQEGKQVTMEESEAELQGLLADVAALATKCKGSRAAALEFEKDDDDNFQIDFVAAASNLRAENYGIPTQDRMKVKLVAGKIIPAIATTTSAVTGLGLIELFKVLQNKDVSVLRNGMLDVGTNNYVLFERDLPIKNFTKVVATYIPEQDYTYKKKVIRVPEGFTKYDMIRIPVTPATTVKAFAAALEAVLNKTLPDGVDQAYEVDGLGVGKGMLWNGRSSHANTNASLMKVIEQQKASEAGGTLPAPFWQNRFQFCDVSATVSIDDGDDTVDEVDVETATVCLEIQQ

[3] = target: AMP-activated protein kinase, AMPK (Homo sapiens) (UniProt P54646+O43741+P54619+Q9UGJ0+Q9Y478+Q13131+Q9UGI9); assay: AMP-dependent Kinase enzyme assay. An in vitro enzyme assay that detects ADP turnover that is directly proportional to AMPK activity. This uses naive AMPK that is activated during the assay with MK-8722; type: functional; details: 30 µM
[4] = target: Sialic acid-binding Ig-like lectin 9 (Homo sapiens) (UniProt Q9Y336); assay: Hs-Siglec9 ALPHAscreen SOP 20170721; details: 10 µM
Sialic acid-binding Ig-like lectin 9 (Homo sapiens), sequence (Q9Y336 whole entry): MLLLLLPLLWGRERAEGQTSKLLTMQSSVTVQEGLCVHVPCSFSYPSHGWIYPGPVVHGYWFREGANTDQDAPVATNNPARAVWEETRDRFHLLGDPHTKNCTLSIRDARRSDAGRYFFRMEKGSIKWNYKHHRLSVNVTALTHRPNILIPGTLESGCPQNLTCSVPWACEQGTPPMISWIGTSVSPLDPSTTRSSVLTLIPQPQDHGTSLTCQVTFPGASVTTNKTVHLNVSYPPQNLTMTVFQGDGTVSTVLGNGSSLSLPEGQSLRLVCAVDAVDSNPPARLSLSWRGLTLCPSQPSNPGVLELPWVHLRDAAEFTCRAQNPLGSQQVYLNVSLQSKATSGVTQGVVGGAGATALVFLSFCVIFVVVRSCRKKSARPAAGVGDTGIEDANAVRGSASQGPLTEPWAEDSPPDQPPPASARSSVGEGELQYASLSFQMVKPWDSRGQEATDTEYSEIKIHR

Trypanosoma cruzi = assay: Trypanosoma cruzi phosphomannomutase and mannose-1-phosphate guanylyltransferase assay; type: functional; details: 10 µM
[5] = target: T2, Arginase-2, mitochondrial (Homo sapiens) (UniProt P78540); assay: in vitro enzyme assay to detect the production of urea directly proportional to the activity of Arginase II; type: functional; details: 33.3 µM; note: in the data most compounds retested in dose-response had high values
T2 sequence (whole entry): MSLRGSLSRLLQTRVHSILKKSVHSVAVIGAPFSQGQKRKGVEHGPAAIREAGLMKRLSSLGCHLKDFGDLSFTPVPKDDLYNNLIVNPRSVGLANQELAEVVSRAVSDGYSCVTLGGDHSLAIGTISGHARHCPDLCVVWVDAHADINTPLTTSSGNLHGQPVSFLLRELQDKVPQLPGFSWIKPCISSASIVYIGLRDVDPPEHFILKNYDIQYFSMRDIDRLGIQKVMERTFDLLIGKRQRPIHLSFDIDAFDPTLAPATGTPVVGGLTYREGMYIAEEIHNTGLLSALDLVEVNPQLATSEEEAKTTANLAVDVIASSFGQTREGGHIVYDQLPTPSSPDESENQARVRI

[6] = target: T3, Proteasome subunit beta (Trypanosoma cruzi) (UniProt O96673); assay: Trypanosoma cruzi proteasome chymotrypsin-like activity (TcProtChymo) assay.; note: in the data most compounds retested in dose-response had high values; type: functional; details: 9.37 µM
T3 sequence (whole entry): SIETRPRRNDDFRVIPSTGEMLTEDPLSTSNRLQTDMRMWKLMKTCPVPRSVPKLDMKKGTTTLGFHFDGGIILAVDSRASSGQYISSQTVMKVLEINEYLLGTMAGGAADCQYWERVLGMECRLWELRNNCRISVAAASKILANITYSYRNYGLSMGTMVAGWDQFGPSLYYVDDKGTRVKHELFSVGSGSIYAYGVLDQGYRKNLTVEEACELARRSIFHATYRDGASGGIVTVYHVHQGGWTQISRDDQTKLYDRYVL

Homo sapiens = organism: Homo sapiens; assay: To identify inhibition of the IFN signalling (Jak-Stat) pathway via expression of an eGFP reporter gene under the control of an IFN-stimulated response element (ISRE) containing MxA promoter.; type: functional; details: 30 µM
[7] = target: T4, Tyrosyl-tRNA synthetase, putative (Trypanosoma cruzi (strain CL Brener)) (UniProt Q4DSP6); assay: Trypanosoma cruzi tyrosyl tRNA synthetase (TcYRS) _High Tyrosine SOP; type: functional; details: 30 µM; note: in the data most compounds retested in dose-response had high values
T4 sequence (whole entry): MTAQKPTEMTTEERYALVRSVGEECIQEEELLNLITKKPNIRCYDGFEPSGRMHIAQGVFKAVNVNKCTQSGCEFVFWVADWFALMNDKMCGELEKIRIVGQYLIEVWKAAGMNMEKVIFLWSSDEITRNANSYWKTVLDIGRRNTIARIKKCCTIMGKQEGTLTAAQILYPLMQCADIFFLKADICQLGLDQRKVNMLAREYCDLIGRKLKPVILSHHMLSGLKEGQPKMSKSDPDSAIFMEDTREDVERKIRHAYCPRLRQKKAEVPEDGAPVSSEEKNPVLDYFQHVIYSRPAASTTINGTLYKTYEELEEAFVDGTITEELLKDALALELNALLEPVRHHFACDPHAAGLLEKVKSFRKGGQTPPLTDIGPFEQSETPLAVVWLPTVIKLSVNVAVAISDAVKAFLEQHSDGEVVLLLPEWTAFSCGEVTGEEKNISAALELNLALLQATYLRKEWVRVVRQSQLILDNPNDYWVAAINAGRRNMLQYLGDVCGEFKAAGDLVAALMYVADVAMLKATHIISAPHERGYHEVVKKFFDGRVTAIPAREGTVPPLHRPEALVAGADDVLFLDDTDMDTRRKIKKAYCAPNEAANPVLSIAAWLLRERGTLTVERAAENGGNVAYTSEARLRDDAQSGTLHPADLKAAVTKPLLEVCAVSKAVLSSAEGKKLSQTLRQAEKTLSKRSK

[8] = target: T4, Tyrosyl-tRNA synthetase, putative (Trypanosoma cruzi (strain CL Brener)); assay: Trypanosoma cruzi tyrosyl tRNA synthetase (TcYRS) SOP; type: functional; details: 30 µM
[9] = target: Chromo domain-containing protein 1 (Saccharomyces cerevisiae (strain ATCC 204508 / S288c) (Baker's yeast)) (UniProt P32657); assay: ScCHD-1 Enzyme Inhibition Assay; type: functional; details: 30 µM; note: in the data most compounds retested in dose-response had high values
Chromo domain-containing protein 1 (Saccharomyces cerevisiae (strain ATCC 204508 / S288c) (Baker's yeast)), sequence (P32657 whole entry, the tested form may be a part): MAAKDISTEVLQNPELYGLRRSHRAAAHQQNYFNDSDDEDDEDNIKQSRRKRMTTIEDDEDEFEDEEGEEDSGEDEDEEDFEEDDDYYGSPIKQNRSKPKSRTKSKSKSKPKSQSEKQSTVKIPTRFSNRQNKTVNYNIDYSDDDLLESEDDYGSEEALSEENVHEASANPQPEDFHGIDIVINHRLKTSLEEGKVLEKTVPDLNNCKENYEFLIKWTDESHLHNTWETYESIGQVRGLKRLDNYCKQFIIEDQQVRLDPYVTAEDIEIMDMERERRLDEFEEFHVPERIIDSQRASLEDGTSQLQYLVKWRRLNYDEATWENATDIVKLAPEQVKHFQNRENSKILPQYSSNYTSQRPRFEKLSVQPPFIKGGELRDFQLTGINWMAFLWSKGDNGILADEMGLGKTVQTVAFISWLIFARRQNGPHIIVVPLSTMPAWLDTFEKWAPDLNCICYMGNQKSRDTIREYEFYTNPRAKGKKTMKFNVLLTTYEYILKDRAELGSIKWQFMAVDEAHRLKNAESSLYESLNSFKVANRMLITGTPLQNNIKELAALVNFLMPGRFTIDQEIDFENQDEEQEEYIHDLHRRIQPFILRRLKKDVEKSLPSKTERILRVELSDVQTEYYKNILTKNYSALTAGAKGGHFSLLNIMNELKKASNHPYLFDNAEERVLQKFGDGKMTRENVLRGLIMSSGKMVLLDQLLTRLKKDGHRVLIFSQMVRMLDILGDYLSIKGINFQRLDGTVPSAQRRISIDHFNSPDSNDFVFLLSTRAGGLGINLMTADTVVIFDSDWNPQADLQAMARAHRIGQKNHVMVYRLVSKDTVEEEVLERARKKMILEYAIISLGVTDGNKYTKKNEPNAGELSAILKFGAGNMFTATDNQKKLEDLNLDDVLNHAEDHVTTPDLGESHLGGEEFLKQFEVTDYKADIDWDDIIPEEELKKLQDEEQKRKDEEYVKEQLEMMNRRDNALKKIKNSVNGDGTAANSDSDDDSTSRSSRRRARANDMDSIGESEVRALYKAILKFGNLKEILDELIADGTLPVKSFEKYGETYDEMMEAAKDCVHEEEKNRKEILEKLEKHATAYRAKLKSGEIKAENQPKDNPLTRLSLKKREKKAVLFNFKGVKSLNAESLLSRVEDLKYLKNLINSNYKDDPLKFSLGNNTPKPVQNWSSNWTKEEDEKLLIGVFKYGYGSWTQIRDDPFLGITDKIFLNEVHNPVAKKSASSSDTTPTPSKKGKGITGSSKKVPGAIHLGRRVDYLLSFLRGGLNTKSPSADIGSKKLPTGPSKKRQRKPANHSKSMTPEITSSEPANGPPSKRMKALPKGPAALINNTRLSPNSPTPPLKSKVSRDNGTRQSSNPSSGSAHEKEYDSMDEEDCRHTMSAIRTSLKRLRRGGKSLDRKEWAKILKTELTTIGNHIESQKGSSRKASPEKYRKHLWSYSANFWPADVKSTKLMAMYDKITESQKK

Protein translocase subunit SecA (Escherichia coli (strain K12)), sequence (P10408 whole entry): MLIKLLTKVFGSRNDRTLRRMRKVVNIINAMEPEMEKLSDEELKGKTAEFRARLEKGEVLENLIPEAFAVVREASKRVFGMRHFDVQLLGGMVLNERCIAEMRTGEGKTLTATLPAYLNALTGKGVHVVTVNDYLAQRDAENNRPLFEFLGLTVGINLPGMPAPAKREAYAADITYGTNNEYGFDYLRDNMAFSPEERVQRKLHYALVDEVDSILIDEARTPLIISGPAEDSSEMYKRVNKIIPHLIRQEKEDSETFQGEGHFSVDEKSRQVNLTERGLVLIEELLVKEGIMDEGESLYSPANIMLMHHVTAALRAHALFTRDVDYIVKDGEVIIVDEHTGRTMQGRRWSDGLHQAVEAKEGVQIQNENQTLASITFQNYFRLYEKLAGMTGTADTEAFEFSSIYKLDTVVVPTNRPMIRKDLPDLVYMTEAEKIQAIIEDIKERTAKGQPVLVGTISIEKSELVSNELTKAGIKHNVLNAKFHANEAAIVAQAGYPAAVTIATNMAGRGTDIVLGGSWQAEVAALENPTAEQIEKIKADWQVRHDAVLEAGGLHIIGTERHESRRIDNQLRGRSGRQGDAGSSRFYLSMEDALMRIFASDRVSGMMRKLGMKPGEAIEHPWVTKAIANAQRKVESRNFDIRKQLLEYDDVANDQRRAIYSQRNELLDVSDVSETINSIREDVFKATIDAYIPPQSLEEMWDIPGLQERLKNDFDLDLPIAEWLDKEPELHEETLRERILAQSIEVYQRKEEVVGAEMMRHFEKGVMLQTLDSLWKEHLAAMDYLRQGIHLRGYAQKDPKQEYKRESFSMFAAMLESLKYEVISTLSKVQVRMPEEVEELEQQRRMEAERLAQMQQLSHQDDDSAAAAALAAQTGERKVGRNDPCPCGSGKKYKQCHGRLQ

Row | Compound | Percent Effect [1] [%] | Percent Effect [2] [%] | Percent Effect [3] [%] | Percent Effect [4] [%] | Percent Effect (Trypanosoma cruzi) [%] | Percent Effect [5] [%] | Percent Effect [6] [%] | Percent Effect (Homo sapiens) [%] | Percent Effect [7] [%] | Percent Effect [8] [%] | Percent Effect [9] [%]
1 | CC(C)N1CC(C(=O)NCCOc2ccc3c(c2)OCO3)CC1=O (stereo not given) | 0.716 | 21.1 | -0.48 | -5.15 | 3.64 | 2.16 | 12.1 | 4.59 | 8.37 | 23.5 | -9.09
2 | CCn1cc(NC(=O)C2CCN(CC(=O)N3CCOCC3)CC2)cn1 | -3.94 | 10.5 | -3.09 | 3.27 | -4.01 | 1.8 | 3.98 | 3.5 | 2.46 | 11.1 | 4.1
3 | CC(NC(=O)NCCN1CCCCCC1=O)c1nncn1C (stereo not given) | -5.58 | 13.5 | -10.1 | 13.4 | 4.92 | -3.51 | -2.69 | 11.3 | 7.92 | 15.8 | -6.06
4 | CCc1nc(CC(=O)N2CCOCC2c2ncon2)cs1 (stereo not given) | -0.574 | -2.7 | -3.99 | -2.13 | -3.99 | 1.29 | 5.75 | -8.37 | 0 | -1.22 | 2.33
5 | CN(CCn1nc2ccccn2c1=O)CC(=O)N1CCCC1 | -5.53 | 0 | 6.84 | 5.95 | -6.33 | 3.55 | 11.6 | 15.5 | 3.19 | 2.6 | 29.3
6 | Cc1cccc(C(=O)NCCCN2CCN(c3ccccc3)CC2)c1 | -2.4 | 10.4 | -2.04 | -11.3 | -7 | 5.81 | 12.7 | 13.6 | 1.06 | 8.97 | -9.93
7 | Cc1noc(C2CCC3(CCN(C(=O)C4=CCCCC4)CC3)O2)n1 (stereo not given) | -7.11 | 10.8 | -5.86 | 30.2 | 3.42 | 3.23 | 8.67 | 3.52 | 8.6 | 16.1 | -7.09
8 | Cc1cc(C)nc(N2CCN(C(=O)c3cc(Cl)c[nH]3)CC2)n1 | -3.35 | 8.22 | -2.54 | 4.32 | 0.595 | -3.99 | 17.2 | -6.92 | 10.4 | 16.1 | -1.43
9 | CCCN1CCC(N(Cc2ncc(C)o2)C(C)=O)C1 (stereo not given) | -6.17 | 0 | -14.9 | 26.2 | 2.05 | -0.744 | 22.6 | 1.11 | 3.23 | 1.24 | -1.33
10 | CC(C)N(C)Cc1cnc2n1CCN(C(=O)NC1CCCC1)C2 | -1.5 | 0 | 9.85 | -1.01 | -7.09 | 3.96 | 13.7 | 7.83 | 1.06 | 1.28 | 0.39

Source: ChEMBL document CHEMBL3988442, “University of Dundee, Small-Polar-MMV Screening Library” (2021)
